Assays:
Assay in all cases: DAPPL (digital affinity profiling via proximity ligation, sequencing); 10 mM Tris-HCl pH 7.5, 50 mM NaCl, 1 mM DTT, 4% glycerol, room temperature, 30 min; GST-TFs on glutathione beads, 16-mer random dsDNA library, 0.1% formaldehyde crosslink after washing; high values mean tight binding
FLI1 = target: T1, FLI1 (Homo sapiens, UniProt Q01543 1-452); conditions: protein: recombinant; tags: N-terminal GST; dsDNA, one strand shown
T1 sequence: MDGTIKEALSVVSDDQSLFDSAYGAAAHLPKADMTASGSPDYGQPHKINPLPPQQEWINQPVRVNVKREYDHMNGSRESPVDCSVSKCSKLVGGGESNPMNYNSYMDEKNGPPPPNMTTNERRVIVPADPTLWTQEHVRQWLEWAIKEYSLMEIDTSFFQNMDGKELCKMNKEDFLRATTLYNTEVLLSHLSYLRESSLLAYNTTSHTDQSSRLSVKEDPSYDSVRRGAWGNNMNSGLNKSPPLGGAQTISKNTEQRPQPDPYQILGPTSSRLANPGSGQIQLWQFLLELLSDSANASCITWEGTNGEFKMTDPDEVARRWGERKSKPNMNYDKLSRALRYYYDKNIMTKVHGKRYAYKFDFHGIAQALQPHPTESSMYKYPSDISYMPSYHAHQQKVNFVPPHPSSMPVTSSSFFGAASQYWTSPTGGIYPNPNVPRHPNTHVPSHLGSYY
Outline: (§1)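 GST fusions of human transcription factors were expressed in yeast and captured with glutathione beads. Once given DNA barcodes and pooled alongside a tag-only sample, they were incubated for 30 min at room temperature with 200 nmole of a random double-stranded 16-mer DNA library in Tris/NaCl/DTT/glycerol buffer, then washed, crosslinked (0.1% formaldehyde), proximity-ligated, PCR-amplified and sequenced on an Illumina NextSeq500. The binding signal of each hexamer is its read frequency for a factor divided by its frequency for the tag-only sample.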

ELK1 = target: T2, ELK1 (Homo sapiens, UniProt P19419 1-428); conditions: protein: recombinant; tags: N-terminal GST; dsDNA, one strand shown
T2 sequence: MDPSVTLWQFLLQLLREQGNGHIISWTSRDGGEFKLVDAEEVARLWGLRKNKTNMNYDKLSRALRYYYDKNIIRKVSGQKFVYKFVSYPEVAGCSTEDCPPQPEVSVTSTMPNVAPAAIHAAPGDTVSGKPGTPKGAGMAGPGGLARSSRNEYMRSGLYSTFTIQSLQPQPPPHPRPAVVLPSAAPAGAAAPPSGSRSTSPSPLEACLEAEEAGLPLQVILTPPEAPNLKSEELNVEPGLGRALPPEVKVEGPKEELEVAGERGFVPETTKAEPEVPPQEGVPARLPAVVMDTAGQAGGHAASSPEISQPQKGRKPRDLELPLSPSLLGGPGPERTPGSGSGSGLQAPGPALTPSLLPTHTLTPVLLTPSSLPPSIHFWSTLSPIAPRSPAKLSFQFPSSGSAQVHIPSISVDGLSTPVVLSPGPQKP
Outline: as §1

GABPA = target: T3, GABPA (Homo sapiens, UniProt Q06546 1-454); conditions: protein: recombinant; tags: N-terminal GST; dsDNA, one strand shown
T3 sequence: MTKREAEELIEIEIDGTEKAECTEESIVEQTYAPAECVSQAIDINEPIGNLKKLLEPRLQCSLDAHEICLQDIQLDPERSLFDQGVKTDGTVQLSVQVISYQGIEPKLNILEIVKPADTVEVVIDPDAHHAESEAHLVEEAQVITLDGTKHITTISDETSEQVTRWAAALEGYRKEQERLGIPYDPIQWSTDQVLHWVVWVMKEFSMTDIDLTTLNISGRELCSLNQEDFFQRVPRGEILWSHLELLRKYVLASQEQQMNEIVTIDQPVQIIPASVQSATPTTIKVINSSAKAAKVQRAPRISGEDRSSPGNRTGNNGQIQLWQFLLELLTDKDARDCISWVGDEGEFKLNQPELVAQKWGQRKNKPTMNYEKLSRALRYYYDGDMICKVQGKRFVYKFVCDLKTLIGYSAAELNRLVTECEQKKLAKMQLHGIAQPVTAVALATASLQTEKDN
Outline: as §1

ERG = target: T4, ERG (Homo sapiens, UniProt P11308 1-479); conditions: protein: recombinant; tags: N-terminal GST; dsDNA, one strand shown
T4 sequence: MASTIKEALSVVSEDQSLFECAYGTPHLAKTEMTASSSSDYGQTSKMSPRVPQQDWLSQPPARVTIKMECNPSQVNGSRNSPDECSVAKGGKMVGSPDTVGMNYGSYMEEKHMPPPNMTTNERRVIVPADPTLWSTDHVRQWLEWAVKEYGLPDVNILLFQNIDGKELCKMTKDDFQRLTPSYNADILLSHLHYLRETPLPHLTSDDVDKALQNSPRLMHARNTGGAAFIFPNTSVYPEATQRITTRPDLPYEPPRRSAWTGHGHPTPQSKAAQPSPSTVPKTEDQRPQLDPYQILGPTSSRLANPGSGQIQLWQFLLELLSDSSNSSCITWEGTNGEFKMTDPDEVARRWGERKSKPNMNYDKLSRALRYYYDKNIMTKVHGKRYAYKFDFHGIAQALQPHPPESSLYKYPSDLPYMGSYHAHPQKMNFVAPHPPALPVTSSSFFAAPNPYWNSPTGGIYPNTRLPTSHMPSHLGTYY
Outline: as §1

ELF1 = ELF1 (Homo sapiens, UniProt P32519 1-619); conditions: protein: recombinant; tags: N-terminal GST; dsDNA, one strand shown
Outline: as §1

EHF = target: T5, EHF (Homo sapiens, UniProt Q9NZC4 1-300); conditions: protein: recombinant; tags: N-terminal GST; dsDNA, one strand shown
T5 sequence: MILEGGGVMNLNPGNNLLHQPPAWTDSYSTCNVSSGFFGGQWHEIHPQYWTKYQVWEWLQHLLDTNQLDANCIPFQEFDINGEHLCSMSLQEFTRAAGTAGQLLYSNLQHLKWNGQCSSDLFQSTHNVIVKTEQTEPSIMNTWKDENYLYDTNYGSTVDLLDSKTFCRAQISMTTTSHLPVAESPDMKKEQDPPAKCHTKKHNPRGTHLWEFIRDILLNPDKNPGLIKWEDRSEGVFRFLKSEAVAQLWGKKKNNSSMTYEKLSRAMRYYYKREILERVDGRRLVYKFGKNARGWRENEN
Outline: as §1

SPI1 = SPI1 (Homo sapiens, UniProt P17947 1-270); conditions: protein: recombinant; tags: N-terminal GST; dsDNA, one strand shown
Outline: as §1

SPIB = SPIB (Homo sapiens, UniProt Q01892 1-262); conditions: protein: recombinant; tags: N-terminal GST; dsDNA, one strand shown
Outline: as §1

ELK3 = target: T6, ELK3 (Homo sapiens, UniProt P41970 1-407); conditions: protein: recombinant; tags: N-terminal GST; dsDNA, one strand shown
T6 sequence: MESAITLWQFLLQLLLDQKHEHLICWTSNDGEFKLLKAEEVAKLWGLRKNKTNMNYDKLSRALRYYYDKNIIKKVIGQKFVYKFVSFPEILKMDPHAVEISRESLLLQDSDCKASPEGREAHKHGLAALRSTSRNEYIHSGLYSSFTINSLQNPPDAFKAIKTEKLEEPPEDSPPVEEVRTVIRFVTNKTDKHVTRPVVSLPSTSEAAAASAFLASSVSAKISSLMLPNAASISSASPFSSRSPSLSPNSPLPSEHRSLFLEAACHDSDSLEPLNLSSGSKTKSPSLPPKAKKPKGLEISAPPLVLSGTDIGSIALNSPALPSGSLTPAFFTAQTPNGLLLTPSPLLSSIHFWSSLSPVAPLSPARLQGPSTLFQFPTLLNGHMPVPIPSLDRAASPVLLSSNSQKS
Outline: as §1

FEV = target: T7, FEV (Homo sapiens, UniProt Q99581 1-238); conditions: protein: recombinant; tags: N-terminal GST; dsDNA, one strand shown
T7 sequence: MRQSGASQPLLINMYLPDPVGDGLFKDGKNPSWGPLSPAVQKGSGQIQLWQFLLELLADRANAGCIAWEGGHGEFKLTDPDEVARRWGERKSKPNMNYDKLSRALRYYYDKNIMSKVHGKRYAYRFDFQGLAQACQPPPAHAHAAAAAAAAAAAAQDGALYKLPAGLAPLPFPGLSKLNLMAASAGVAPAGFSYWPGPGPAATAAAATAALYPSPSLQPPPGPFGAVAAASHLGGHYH
Outline: as §1

ETV5 = ETV5 (Homo sapiens, UniProt P41161 1-510); conditions: protein: recombinant; tags: N-terminal GST; dsDNA, one strand shown
Outline: as §1

HSF1 = HSF1 (Homo sapiens, UniProt Q00613 1-529); conditions: protein: recombinant; tags: N-terminal GST; chain copies: 3; dsDNA, one strand shown
Outline: as §1

SPIC = target: T8, SPIC (Homo sapiens, UniProt Q8N5J4 1-248); conditions: protein: recombinant; tags: N-terminal GST; dsDNA, one strand shown
T8 sequence: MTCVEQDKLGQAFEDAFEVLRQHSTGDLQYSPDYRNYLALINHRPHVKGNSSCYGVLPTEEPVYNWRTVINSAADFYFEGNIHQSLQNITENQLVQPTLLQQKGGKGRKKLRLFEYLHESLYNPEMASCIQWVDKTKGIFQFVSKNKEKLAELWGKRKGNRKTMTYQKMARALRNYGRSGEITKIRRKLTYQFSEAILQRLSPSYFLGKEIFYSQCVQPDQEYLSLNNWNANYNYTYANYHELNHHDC
Outline: as §1

ELF4 = ELF4 (Homo sapiens, UniProt Q99607 1-663); conditions: protein: recombinant; tags: N-terminal GST; dsDNA, one strand shown
Outline: as §1

ELK4 = target: T9, ELK4 (Homo sapiens, UniProt P28324-2 1-405); conditions: protein: recombinant; tags: N-terminal GST; dsDNA, one strand shown
T9 sequence: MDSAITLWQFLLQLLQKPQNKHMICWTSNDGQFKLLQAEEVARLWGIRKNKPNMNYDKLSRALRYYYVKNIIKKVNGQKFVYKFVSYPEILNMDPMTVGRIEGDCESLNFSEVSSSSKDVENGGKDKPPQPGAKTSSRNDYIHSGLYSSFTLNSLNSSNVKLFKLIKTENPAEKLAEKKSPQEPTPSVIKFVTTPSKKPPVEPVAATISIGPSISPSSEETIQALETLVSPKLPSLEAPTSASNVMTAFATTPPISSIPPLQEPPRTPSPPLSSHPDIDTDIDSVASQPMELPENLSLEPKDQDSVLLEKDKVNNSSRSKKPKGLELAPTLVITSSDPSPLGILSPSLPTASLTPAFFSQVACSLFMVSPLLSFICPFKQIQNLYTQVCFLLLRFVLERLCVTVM
Outline: as §1

ETV2 = target: T10, ETV2 (Homo sapiens, UniProt O00321 1-342); conditions: protein: recombinant; tags: N-terminal GST; dsDNA, one strand shown
T10 sequence: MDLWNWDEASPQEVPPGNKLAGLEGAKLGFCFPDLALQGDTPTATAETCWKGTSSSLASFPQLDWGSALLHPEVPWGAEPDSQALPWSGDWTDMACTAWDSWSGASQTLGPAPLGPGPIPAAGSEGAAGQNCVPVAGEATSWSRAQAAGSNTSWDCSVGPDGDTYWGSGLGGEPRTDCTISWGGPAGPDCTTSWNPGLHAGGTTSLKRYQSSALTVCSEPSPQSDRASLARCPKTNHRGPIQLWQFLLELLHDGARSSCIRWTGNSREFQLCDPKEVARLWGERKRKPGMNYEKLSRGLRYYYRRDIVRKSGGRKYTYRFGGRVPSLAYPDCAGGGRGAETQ
Outline: as §1

ELF3 = target: T11, ELF3 (Homo sapiens, UniProt P78545 1-371); conditions: protein: recombinant; tags: N-terminal GST; dsDNA, one strand shown
T11 sequence: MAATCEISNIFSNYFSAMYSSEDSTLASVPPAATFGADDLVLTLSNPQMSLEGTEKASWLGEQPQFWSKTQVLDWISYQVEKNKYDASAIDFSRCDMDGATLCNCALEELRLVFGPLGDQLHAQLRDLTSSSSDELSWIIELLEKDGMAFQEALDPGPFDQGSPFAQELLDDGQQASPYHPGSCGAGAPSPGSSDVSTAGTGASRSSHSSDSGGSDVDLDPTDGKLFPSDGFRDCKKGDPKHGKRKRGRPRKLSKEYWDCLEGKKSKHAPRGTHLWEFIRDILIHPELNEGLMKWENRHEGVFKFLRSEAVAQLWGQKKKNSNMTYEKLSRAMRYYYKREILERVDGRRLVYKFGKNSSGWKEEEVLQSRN
Outline: as §1

CRX = CRX (Homo sapiens, UniProt O43186 1-299); conditions: protein: recombinant; tags: N-terminal GST; dsDNA, one strand shown
Outline: as §1

ETV1 = ETV1 (Homo sapiens, UniProt P50549 1-477); conditions: protein: recombinant; tags: N-terminal GST; dsDNA, one strand shown
Outline: as §1

Chain of ETV5 (P41161 whole entry): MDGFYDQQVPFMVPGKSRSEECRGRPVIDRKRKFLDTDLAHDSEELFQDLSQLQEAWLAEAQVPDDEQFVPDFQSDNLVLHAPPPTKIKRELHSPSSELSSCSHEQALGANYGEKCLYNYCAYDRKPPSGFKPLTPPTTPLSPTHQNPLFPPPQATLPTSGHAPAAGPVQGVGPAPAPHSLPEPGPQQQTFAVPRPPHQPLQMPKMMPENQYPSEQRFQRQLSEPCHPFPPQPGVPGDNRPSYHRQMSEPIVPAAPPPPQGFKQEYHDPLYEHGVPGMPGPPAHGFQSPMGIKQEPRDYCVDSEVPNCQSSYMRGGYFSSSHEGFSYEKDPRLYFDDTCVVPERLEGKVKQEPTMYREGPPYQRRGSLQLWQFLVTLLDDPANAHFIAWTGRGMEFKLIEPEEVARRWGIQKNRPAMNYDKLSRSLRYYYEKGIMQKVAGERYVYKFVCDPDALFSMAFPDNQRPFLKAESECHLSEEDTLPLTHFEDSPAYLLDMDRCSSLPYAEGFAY
Chain of HSF1 (Q00613 whole entry): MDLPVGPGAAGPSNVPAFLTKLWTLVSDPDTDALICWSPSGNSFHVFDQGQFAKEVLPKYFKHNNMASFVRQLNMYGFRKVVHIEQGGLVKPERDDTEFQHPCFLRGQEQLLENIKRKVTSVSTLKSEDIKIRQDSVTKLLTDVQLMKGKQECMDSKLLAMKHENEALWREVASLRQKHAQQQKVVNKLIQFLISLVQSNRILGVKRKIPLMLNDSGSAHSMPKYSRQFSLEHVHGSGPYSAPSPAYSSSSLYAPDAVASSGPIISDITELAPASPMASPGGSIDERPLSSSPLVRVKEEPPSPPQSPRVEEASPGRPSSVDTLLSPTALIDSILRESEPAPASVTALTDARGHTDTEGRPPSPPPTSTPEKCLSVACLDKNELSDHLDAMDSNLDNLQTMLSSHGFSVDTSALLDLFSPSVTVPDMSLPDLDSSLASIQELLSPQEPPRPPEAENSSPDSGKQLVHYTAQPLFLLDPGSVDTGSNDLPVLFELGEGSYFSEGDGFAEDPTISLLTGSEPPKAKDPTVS
Chain of SPIB (Q01892 whole entry): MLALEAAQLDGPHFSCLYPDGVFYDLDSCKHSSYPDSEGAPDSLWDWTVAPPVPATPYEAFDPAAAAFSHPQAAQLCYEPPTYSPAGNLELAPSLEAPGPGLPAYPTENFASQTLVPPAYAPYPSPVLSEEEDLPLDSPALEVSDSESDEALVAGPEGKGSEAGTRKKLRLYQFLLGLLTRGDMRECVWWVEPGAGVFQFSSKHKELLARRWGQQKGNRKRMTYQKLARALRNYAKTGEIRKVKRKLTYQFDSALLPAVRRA
Chain of ELF4 (Q99607 whole entry): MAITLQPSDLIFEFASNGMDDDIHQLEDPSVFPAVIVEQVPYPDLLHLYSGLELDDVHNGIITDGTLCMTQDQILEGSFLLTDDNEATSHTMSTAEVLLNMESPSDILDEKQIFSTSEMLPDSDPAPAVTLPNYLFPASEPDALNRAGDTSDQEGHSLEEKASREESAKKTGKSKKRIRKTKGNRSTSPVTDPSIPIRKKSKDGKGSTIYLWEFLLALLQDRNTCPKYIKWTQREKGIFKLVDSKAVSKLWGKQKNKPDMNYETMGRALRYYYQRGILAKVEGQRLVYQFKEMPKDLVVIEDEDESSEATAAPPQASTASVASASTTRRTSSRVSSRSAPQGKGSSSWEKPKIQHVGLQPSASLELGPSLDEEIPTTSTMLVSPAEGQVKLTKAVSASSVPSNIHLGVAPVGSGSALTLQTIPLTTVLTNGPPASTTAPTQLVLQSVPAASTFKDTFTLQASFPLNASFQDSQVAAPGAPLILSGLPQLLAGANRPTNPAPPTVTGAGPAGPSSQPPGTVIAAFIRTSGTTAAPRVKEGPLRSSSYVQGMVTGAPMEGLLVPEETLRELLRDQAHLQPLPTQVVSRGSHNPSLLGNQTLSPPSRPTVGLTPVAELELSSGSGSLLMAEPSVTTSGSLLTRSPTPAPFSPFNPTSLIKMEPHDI
Chain of CRX (O43186 whole entry): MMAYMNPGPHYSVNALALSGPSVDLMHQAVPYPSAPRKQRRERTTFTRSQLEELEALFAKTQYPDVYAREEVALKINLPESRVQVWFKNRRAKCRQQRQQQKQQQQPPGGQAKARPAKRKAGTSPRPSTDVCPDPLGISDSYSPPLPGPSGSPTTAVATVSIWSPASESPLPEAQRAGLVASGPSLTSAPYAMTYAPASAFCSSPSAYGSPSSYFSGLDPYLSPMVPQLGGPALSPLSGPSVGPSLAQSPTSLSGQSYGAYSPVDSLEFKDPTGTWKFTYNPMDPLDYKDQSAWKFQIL
Chain of ELF1 (P32519 whole entry): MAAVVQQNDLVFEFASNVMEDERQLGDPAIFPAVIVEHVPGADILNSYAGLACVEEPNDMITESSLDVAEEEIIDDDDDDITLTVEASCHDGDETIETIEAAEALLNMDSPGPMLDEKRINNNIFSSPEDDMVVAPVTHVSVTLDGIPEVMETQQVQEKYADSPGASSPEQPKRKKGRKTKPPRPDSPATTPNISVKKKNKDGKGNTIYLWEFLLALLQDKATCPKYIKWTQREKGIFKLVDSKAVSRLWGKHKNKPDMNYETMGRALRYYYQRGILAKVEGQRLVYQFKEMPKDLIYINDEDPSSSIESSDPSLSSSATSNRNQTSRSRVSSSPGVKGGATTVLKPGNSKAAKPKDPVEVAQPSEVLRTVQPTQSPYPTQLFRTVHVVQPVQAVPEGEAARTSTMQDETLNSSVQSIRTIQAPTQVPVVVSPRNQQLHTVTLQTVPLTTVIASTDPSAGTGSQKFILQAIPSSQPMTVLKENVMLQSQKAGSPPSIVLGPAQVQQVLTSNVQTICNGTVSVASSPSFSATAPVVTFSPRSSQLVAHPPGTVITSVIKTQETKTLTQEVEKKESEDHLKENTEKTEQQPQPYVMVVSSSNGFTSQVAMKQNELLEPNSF
Chain of ETV1 (P50549 whole entry): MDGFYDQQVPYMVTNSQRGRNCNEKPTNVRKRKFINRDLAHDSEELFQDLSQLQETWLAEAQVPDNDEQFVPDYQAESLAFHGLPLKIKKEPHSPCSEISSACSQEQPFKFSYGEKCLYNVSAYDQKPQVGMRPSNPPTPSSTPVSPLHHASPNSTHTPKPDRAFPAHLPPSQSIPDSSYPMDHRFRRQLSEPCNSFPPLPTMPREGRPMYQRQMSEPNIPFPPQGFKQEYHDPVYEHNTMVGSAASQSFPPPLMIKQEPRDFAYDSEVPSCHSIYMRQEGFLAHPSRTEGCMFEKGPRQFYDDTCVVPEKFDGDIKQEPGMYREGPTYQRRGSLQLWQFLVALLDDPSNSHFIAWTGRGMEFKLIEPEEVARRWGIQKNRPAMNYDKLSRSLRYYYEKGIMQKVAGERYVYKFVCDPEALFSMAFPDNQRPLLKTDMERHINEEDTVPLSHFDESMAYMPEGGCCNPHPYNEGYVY

## TACTAC
FLI1
  binding signal: 1.29 fold enrichment (6-mer frequency, TF over GST control)
ELK1
  binding signal: 1.35 fold enrichment (6-mer frequency, TF over GST control)
GABPA
  binding signal: 1.31 fold enrichment (6-mer frequency, TF over GST control)
ERG
  binding signal: 1.24 fold enrichment (6-mer frequency, TF over GST control)
ELF1
  binding signal: 1.39 fold enrichment (6-mer frequency, TF over GST control)
EHF
  binding signal: 1.36 fold enrichment (6-mer frequency, TF over GST control)
SPI1
  binding signal: 1.2 fold enrichment (6-mer frequency, TF over GST control)
SPIB
  binding signal: 1.41 fold enrichment (6-mer frequency, TF over GST control)
ELK3
  binding signal: 1.2 fold enrichment (6-mer frequency, TF over GST control)
FEV
  binding signal: 1.35 fold enrichment (6-mer frequency, TF over GST control)
ETV5
  binding signal: 1.33 fold enrichment (6-mer frequency, TF over GST control)
HSF1
  binding signal: 1.17 fold enrichment (6-mer frequency, TF over GST control)
SPIC
  binding signal: 1.26 fold enrichment (6-mer frequency, TF over GST control)
ELF4
  binding signal: 1.36 fold enrichment (6-mer frequency, TF over GST control)
ELK4
  binding signal: 1.19 fold enrichment (6-mer frequency, TF over GST control)
ETV2
  binding signal: 1.38 fold enrichment (6-mer frequency, TF over GST control)
ELF3
  binding signal: 1.08 fold enrichment (6-mer frequency, TF over GST control)
CRX
  binding signal: 1.13 fold enrichment (6-mer frequency, TF over GST control)
ETV1
  binding signal: 1.24 fold enrichment (6-mer frequency, TF over GST control)

Source: article PMC7862700, “An all-to-all approach to the identification of sequence-specific readers for epigenetic DNA modifications on cytosine”
